Test results: PubChem BioAssay AID1159580 (chemical genetic matrix, 2015)
Several values for one entry are separate records, joined by “and”; a condition that tells them apart may be missing. Equal entries are not always repeated. Hit rate of the full screen: of about 5,500 compounds, about 2,000 (36%) were called active. Inconclusive results (about 18%) are left out. Cut-off read from the data, not from the text of the source: active = normalized growth mostly below about 0.91 (no sharp cut-off); inconclusive = no clear call, values can overlap the other calls; inactive = mostly above about 0.92. The list shows a part of the results.

Assay: chemical genetic growth profiling, strain panel (AID 1159580);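 note: tested at 20 µM; growth read once vehicle control cultures reached saturation at 30 °C; 1 = growth at the plate median or of vehicle wells; lower values mean less growth of the strain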
Details: S. cerevisiae deletion strains, growth OD

Measured: normalized growth

CN1CCN(C(c2ccccc2)c2ccccc2)CC1
inactive: locus YAL013W, strain DEP1, stronger effect = lower value 0.996 | locus YAL021C, strain ccr4, stronger effect = lower value 0.973 | locus YAL026C, strain drs2, stronger effect = lower value 0.988 | locus YAL030W, strain snc1, stronger effect = lower value 0.996 | locus YBL061C, strain skt5, stronger effect = lower value 0.993 | locus YBR009C, strain hhf1, stronger effect = lower value 1.01 | locus YBR021W, strain FUR4, stronger effect = lower value 0.998 | locus YBR023C, strain chs3, stronger effect = lower value 0.985 | locus YBR171W, strain sec66, stronger effect = lower value 0.975 | locus YBR229C, strain ROT2, stronger effect = lower value 1.01 | locus YBR231C, strain swc5, stronger effect = lower value 0.966 | locus YBR279W, strain paf1, stronger effect = lower value 0.995 | locus YCL011C, strain gbp2, stronger effect = lower value 0.998 | locus YCL016C, strain dcc1, stronger effect = lower value 0.973 | locus YCL029C, strain bik1, stronger effect = lower value 0.973 | locus YCL069W, strain vba3, stronger effect = lower value 0.995 | locus YCR088W, strain abp1, stronger effect = lower value 0.983 | locus YDL005C, strain med2, stronger effect = lower value 0.969 | locus YDL035C, strain GPR1, stronger effect = lower value 0.984 | locus YDL040C, strain nat1, stronger effect = lower value 0.98 | locus YDL074C, strain BRE1, stronger effect = lower value 0.993 | locus YDL101C, strain DUN1, stronger effect = lower value 1 | locus YDL134C, strain PPH21, stronger effect = lower value 1.01 | locus YDL185W, strain tfp1, stronger effect = lower value 0.942 | locus YDL192W, strain arf1, stronger effect = lower value 0.971 | locus YDR001C, strain nth1, stronger effect = lower value 1.02 | locus YDR069C, strain doa4, stronger effect = lower value 0.964 | locus YDR101C, strain arx1, stronger effect = lower value 0.988 | locus YDR137W, strain rgp1, stronger effect = lower value 0.994 | locus YDR150W, strain NUM1, stronger effect = lower value 0.989 | locus YDR159W, strain sac3, stronger effect = lower value 0.991 | locus YDR162C, strain NBP2, stronger effect = lower value 1.01 | locus YDR195W, strain ref2 0.958 | locus YDR297W, strain sur2, stronger effect = lower value 0.996 | locus YDR318W, strain mcm21, stronger effect = lower value 0.969 | locus YDR334W, strain swr1, stronger effect = lower value 0.977 | locus YDR335W, strain msn5, stronger effect = lower value 0.994 | locus YDR388W, stronger effect = lower value 0.966 | locus YDR392W, strain spt3, stronger effect = lower value 0.915 | locus YDR502C, strain sam2, stronger effect = lower value 0.978 | locus YEL003W, strain gim4, stronger effect = lower value 0.984 | locus YEL037C, strain rad23, stronger effect = lower value 0.988 | locus YEL061C, strain CIN8 (second series), stronger effect = lower value 0.997 | locus YEL061C, strain CIN8, stronger effect = lower value 0.975 | locus YER015W, strain faa2, stronger effect = lower value 0.979 | locus YER016W, strain bim1, stronger effect = lower value 0.971 | locus YER110C, stronger effect = lower value 0.973 | locus YER111C, strain swi4, stronger effect = lower value 0.983 | locus YER155C, strain BEM2 (second series), stronger effect = lower value 0.932 | locus YER155C, strain BEM2, stronger effect = lower value 1 | locus YER167W, strain BCK2, stronger effect = lower value 0.997 | locus YFR010W, strain ubp6, stronger effect = lower value 0.99 | locus YGL078C, strain dbp3, stronger effect = lower value 0.989 | locus YGL086W, strain mad1, stronger effect = lower value 0.983 | locus YGL167C, strain pmr1, stronger effect = lower value 0.98 | locus YGL173C, strain kem1, stronger effect = lower value 0.979 | locus YGL227W, strain vid30, stronger effect = lower value 0.968 | locus YGL240W, strain doc1, stronger effect = lower value 1.01 | locus YGL248W, strain PDE1, stronger effect = lower value 1 | locus YGL253W, strain hxk2, stronger effect = lower value 0.985 | locus YGR078C, strain PAC10, stronger effect = lower value 0.998 | locus YGR135W, strain pre9, stronger effect = lower value 0.979 | locus YGR229C, strain SMI1, stronger effect = lower value 1.03 | locus YGR252W, strain gcn5, stronger effect = lower value 1.03 | locus YHR013C, strain ard1, stronger effect = lower value 0.902 | locus YHR027C, strain rpn1, stronger effect = lower value 0.985 | locus YHR030C, strain SLT2, stronger effect = lower value 0.995 and 0.998 | locus YHR079C, strain IRE1 (second series), stronger effect = lower value 0.969 | locus YHR079C, strain IRE1, stronger effect = lower value 0.992 | locus YHR094C, strain hxt1, stronger effect = lower value 0.965 | locus YHR129C, strain ARP1, stronger effect = lower value 0.999 | locus YHR142W, strain chs7, stronger effect = lower value 1 | locus YHR200W, strain rpn10, stronger effect = lower value 0.966 | locus YIL066C, strain RNR3, stronger effect = lower value 1 | locus YIL073C, strain SPO22, stronger effect = lower value 0.965 | locus YIL125W, strain kgd1, stronger effect = lower value 0.981 | locus YIR030C, strain dcg1, stronger effect = lower value 0.967 | locus YJL092W, strain hpr5, stronger effect = lower value 0.991 | locus YJL095W, strain BCK1 (second series), stronger effect = lower value 0.993 | locus YJL095W, strain BCK1, stronger effect = lower value 0.966 and 0.998 | locus YJL115W, strain asf1, stronger effect = lower value 0.996 | locus YJL129C, strain trk1, stronger effect = lower value 0.968 | locus YJL134W, strain LCB3, stronger effect = lower value 0.997 | locus YJL154C, strain vps35, stronger effect = lower value 0.999 | locus YJL164C, strain tpk1, stronger effect = lower value 1.02 | locus YJL166W, strain qcr8, stronger effect = lower value 1.01 | locus YJL168C, strain set2, stronger effect = lower value 0.968 | locus YJL187C, strain SWE1 (second series), stronger effect = lower value 0.999 | locus YJL187C, strain SWE1, stronger effect = lower value 0.994 | locus YJR043C, strain POL32, stronger effect = lower value 1.01 | locus YJR066W, strain TOR1, stronger effect = lower value 0.994
